The structures appear in SMILES notation. Hit rate of the full screen: of about 69,000 compounds, about 8,600 (12%) showed an effect of 50% or more. Only a selection was taken, and strong results are over-represented in it overall.

The assay concerns Plasmodium berghei. Kind of assay: Screen against P. berghei liver stage (PbLuc), transformed with Luciferase, at 10uM. It is filed as functional, HepG2. The following applies: tested at 10 uM.
Consider `CCCC1(CO)CCCN(c2ncnc3c2c(C)nn3C)C1` (stereo not given), for which the INHIBITION was 25.9%. For `CN1C[C@@H]2COC[C@]2(C(=O)NCc2cccs2)C1` the value was 4.02%; for `CCCOCC(=O)NC1CCc2nc(C)cn2C1` (stereo not given), 1.58%; for `CCn1nc(C)c(CNC(=O)c2nnc3ccc(Cl)cc3n2)c1C`, 73.1%.

For the compound `CS(=O)(=O)N1CCN(C(=O)c2cccc(Cl)c2)CC2(CNC(=O)C2)C1` (stereo not given), the INHIBITION was determined as 13.7%. Regarding `O=C(NCCc1ccncc1)c1cccc(S(=O)(=O)N[C@@H]2CCNC2)c1`, the INHIBITION was determined as -16.1%. On to `CCCN(CC(=O)N1CCNCC1)C(=O)c1cccc(Cl)c1`, for which the INHIBITION is on record as 13.5%. For `COC1CC2(CCN(Cc3nccn3C)CC2)C1` the value was -43.1%; for `N#Cc1ccc(CCC(=O)N2CCCC(n3cncn3)C2)cc1` (stereo not given), 19.2%; for `CN1CCOC(CNCc2ccccc2OCc2ccccn2)C1` (stereo not given), -10.193%. For `c1csc(CNCC2COCc3c(-c4ccoc4)nnn3C2)n1` (stereo not given) the value was 13.1%; for `CN(Cc1ccc(C#N)cc1)C(=O)c1ccnc(OC2CCC2)c1`, 51.4%; for `CCS(=O)(=O)N1CCc2c(COCc3ccncc3)cncc2C1`, 66.6%. `O=C(c1ccc(-c2cn[nH]c2)nc1)N1CCC(N2CCOCC2)CC1`: the INHIBITION is listed as 10.1%. `COCCCN1CCCN(C(C)C(=O)Nc2ccnn2C(C)C)CC1` (stereo not given): the INHIBITION was 0.139%. The figure for `CC(C)NC(=O)[C@H](C)NC(=O)N1CCN(c2ccc(Cl)cc2)CC1` is 38.1%. For the compound `Cc1cc(CN2CCN(Cc3ccccc3F)CC2)no1`, the INHIBITION was -4.35%. For the compound `CS(=O)(=O)Cc1ccc(C(=O)NCc2ccc(Cl)cc2Cl)cc1`, the INHIBITION is recorded as 29.4%. The figure for `COCCN1CCc2c(c(COc3cccnc3)nn2C)C1` is -4.08%. The figure for `Cc1sc2ncc(-c3ccnc(NC4CCN(C)CC4)n3)c(=O)n2c1C` is 24.8%; for `Cc1cnc(N2C[C@@H]3CN(C4CCOC4)CCC[C@]3(C(=O)O)C2)nc1` (stereo not given in full) it is 24.9%; for `CCOC(=O)c1cnn(C2CCN(C(=O)CC(C)(C)C)CC2)c1N` it is -17.4%.

With `Cc1nc(CNCC(C)c2nc3ccccc3o2)cs1` (stereo not given), the INHIBITION is listed as 20%.

Turning to `CN1CCC(N(C)CCC(=O)N2CCC(Oc3ccc(Cl)cc3)CC2)C1` (stereo not given), the INHIBITION is recorded as 67.4%. For `COc1ccc(CNc2nc(C3CC3)nc3c(C)nn(C)c23)cc1`, the INHIBITION is recorded as -26.1%. For `CS(=O)(=O)c1ccc(CN2C[C@@H]3CC[C@H]2CN(c2ncccn2)C3)cc1` the value was 74.1%; for `CCCN1CCCCCC1Cc1c(C(=O)NC)sc2ccccc12` (stereo not given), 17.235%; for `Cc1cc(NC(C)c2nncn2C2CCCC2)n2nc(C)cc2n1` (stereo not given), 35.8%. With `Cc1nccc(N2CCN(C3CCOCC3)CC(C(=O)N(C)C)C2)n1` (stereo not given), the INHIBITION is reported as 25.8%. For `Cc1nccn1-c1ccc(NC(=O)C2CCCN2CC2CC2)cc1` (stereo not given) the value was 55.4%; for `CC(=O)N1[C@H](CN(C)C)C[C@@H]2CN(C(=O)c3cccc(F)c3)CC[C@@H]21`, 29.9%.

`CN(C)CC1(O)CCCN(C(=O)CCc2nc3cccnc3n2C)C1` (stereo not given): the INHIBITION is 8.64%. The figure for `CCC(C(=O)NC(C)(C)C)n1ccc2ncccc2c1=O` (stereo not given) is 20.9%; for `CN1CCC(Nc2ccc(F)cc2OCC(F)(F)F)C1=O` (stereo not given) it is -0.378%. The figure for `O=C(Cc1ccccc1)N1CCC2(CC(=O)N(c3cccc(F)c3)C2)C1` (stereo not given) is 5.65%. Take `Cc1cnn(CCC(=O)N(CC2CN(C)CCO2)c2nccs2)c1` (stereo not given): the INHIBITION was -31.6%. As to `c1ccc(C2CN(CCc3ccncc3)CCO2)cc1` (stereo not given), the INHIBITION is given as 6.12%. The figure for `O=C(Nc1ccc(Cl)cc1C(=O)NCCN1CCOCC1)c1ccco1` is 32.3%. With `CC(NC(=O)OC(C)(C)C)c1nnc(S(=O)(=O)Cc2ccc(Cl)cc2)o1` (stereo not given), the INHIBITION was -19.1%. Consider `Cc1ccc(-c2[nH][nH]c(=O)c2CCN)cc1`, for which the INHIBITION worked out at 44.9%. The figure for `COCC1CC2(CCN(Cc3ccccn3)CC2)CN1C(C)C` (stereo not given) is -2.27%; for `CCn1cc(CN(C)S(=O)(=O)c2cnn(C)c2)cn1` it is 7.66%; for `COCCn1ccc(=O)c(OCC(=O)Nc2cccc(Cl)c2)c1C` it is -21.2%. For `CC(NC(=O)Nc1cccnc1N1CCCC1)c1ccn(C)c1` (stereo not given) the value was 62.6%. On to `Cn1cc(C2COC3(CCN(C(=O)Cc4ccccc4)CC3)C2)cn1` (stereo not given), for which the INHIBITION is given as 48.4%. For `CC(C)NC(=O)N1CCN(CC2CC2)c2ncccc2C1` the value was 30.3%; for `O=C(COc1cccc2c1CCC2=O)NCCc1cccs1`, 63.7%. In the case of `COc1ccc(C(=O)N2CCC(Oc3ccccc3)(C(=O)O)CC2)o1`, the INHIBITION amounted to 50.1%. The figure for `COc1cccc(OC2CN(C(=O)c3sccc3C)C2)c1` is -17.6%.

Regarding `Cc1ccc(CC(=O)N2CCCC(n3nc(C)cc3C)C2)cn1` (stereo not given), the INHIBITION is on record as 5.03%.

`O=C(N1CCC(Oc2ccncc2)C1)C1(c2ccc(F)cc2)CC1` (stereo not given): the INHIBITION was 52%. `C[C@H]1C[C@@H]2CCN(C(=O)c3cnccn3)C[C@H]2O1`: the INHIBITION is recorded as 7.31%.

As for `Cc1cc(C(=O)N(CC(F)(F)F)C2CCOCC2)c(C)o1`, the INHIBITION amounted to 15%.

In the case of `COc1cccc(CNc2cc(C)nc(-c3ccncc3)n2)c1OC`, the INHIBITION was 85.2%.

In the case of `CCS(=O)(=O)NCC1OCCc2cn(CC3CCOCC3)nc21` (stereo not given), the INHIBITION worked out at 66.8%.

Values taken from ChEMBL document CHEMBL4513216, “Probing the Open Global Health Chemical Diversity Library for Multistage-Active Starting Points for Next-Generation Antimalarials” (ACS Infect Dis, 2020).
